High-throughput results: PubChem, National Center for Advancing Translational Sciences (NCATS)
Rows were chosen to be rich in hits. Some 21% of all compounds tested hit in one or more screens of this group.
Pf growth 48h – P. falciparum growth inhibition at 48 hours (one generation). Potency, µM (series often up to 28.7 µM), inactives show at the highest dose activity change, negative = inhibition, actives largely listed as inhibitors. P. falciparum luciferase growth in erythrocytes, 48 h. 310,000 tested, 5.9% active; active = well fitted inhibition curve with a large enough effect; inconclusive = small, poorly fitted or top-dose-only effect, or another doubt; inactive = no such curve, though single readings can be large or run the other way; also: potency is read from the fitted curve at half-maximal effect; % is scaled to controls: 0 for no effect and ±100 for the full control effect
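Compounds are pin-transferred into medium, infected erythrocytes (2% hematocrit, 0.1% parasitemia final) are added, and plates sit one parasite generation at 37 C in 5% CO2. Detection reagent is then added and luminescence measured.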
SARS PLP yeast – SARS-CoV PLP inhibition in yeast | S. cerevisiae expressing SARS-CoV PLpro, growth rescue | Potency, µM (top dose mostly 32.9 µM), for the others: top-dose activity, positive = growth rescue, hits mostly activators | 330,000 tested, 0.19% active | AID 485353; also: potency is read from the fitted curve at half-maximal effect; 0% is about no effect; nearly all actives have a fitted effect of over 55% in size
Pf growth 96h – inhibits malaria parasite growth, 96 h. P. falciparum luciferase reporter growth, 96 h. Potency, µM (top dose mostly 28.7 µM), for the others: at the highest dose activity change, negative = inhibition, actives largely listed as inhibitors. 320,000 tested, 6.9% active. AID 504834; active = well fitted inhibition curve with a large enough effect; inconclusive = small, poorly fitted or top-dose-only effect, or another doubt; inactive = no such curve, though single readings can be large or run the other way; also: potency is read from the fitted curve at half-maximal effect; % is scaled to controls: 0 for no effect and ±100 for the full control effect
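Infected RBCs, 2% Hct / 0.05% parasitemia final; luciferase-reporter P. falciparum; cpd 96 h, 37 C, 5% CO2; luciferase detection reagent; luminescence.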
Shiga inhibitor – Shiga toxin inhibition; Vero cells, Shiga toxin protein synthesis inhibition reporter; inhibition, % at 38.7 µM; 290,000 tested, 9.2% active; in the data active = inhibition mostly above about 28%, no sharp cut-off; inactive = mostly below about 43%; also: 0% is about no effect
Cycloheximide cs – counter-screen hit for Shiga toxin inhibitors, cycloheximide | 300,000 tested, 12% active | cell reporter, cycloheximide protein synthesis inhibition counterscreen | max response, %; in the data active = max response mostly above about 13%, no sharp cut-off; inactive = mostly below about 14%; also: read at 38.3 µM for the half of the compounds with a filed dose; 0% is about no effect
NS1 function inh – blocks influenza NS1 protein function. AID 2326. Potency, µM (doses to about 46.1 µM), for the others: top-dose activity, positive = more growth. 270,000 tested, 0.4% active; also: potency is read from the fitted curve at half-maximal effect; actives are rising curves; nearly all actives have a fitted effect of over 50% in size
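Recovery from NS1-induced slow growth read by OD600 in budding yeast switched to galactose assay medium (pH 6.0, -URA) at 1:100 dilution. Compound 23 nl per well; the matching strain lacking NS1 serves as control.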
Numbers without * were called inactive; ? = inconclusive; / = no result given; [ ] = another dose, or the depositor's remark. Unless noted, calls follow the shape of the full dose curve.

SMILES | Pf growth 48h | SARS PLP yeast | Pf growth 96h | Shiga inhibitor | Cycloheximide cs | NS1 function inh
O=C(NNC(=O)c1ccccc1F)C1=NN(c2ccccc2)C(=O)CC1 | ? | 5.7% | ? | -8.0 | -2.2 | -18.9%
N#Cc1c(Cl)nc2c(c1C#N)CCCC2 | 7.7% | -1.3% | -6.6% | -4.9 | -3.3 | -1.8%
COc1ccccc1-c1noc(CCC(=O)Nc2ccccc2Cl)n1 | 15.5% | -20.0% | ? | -10.0 | 19.1* | -12.0%
Cc1cc(Cl)ccc1OCC(=O)Nc1ccc2oc(=O)ccc2c1 | -8.4% | 0.0% | 11.7µM* | 0.2 | 0.8 | 3.0%
O=C(NCCc1ccccc1)C1CC(=O)N(c2ccc3c(c2)OCCO3)C1 (stereo not given) | ? | 1.8% | -2.5% | / | / | /
COc1cccc(-n2c(CN3CCOCC3)nc3ccc([N+](=O)[O-])cc3c2=O)c1 | ? | 1.6% | 0.1% | -3.7 | -3.5 | 4.3%
CSc1ccccc1OCc1cc(C(=O)N2CCC(Oc3cccnc3)CC2)no1 | 13.1µM* | / | ? | 95.4* | 41.9* | -58.1%
CCOC(=O)N1CCN(c2ccc(S(=O)(=O)N(Cc3ccccc3)Cc3ccccc3)cn2)CC1 | 13.1µM* | ? | -29.4% | -4.0 | -0.8 | -35.7%
COc1ccc(N2C(=O)CC(Sc3nnnn3-c3ccc(F)cc3)C2=O)cc1 (stereo not given) | 2.1% | -6.0% | ? | 35.5 | 17.0 | -55.9%
CCCCCCCCCCCCCCCCCC(=O)OC(CC(=O)O)C[N+](C)(C)C (stereo not given) | / | / | / | / | / | -18.3%
CC1(C)CC(=O)C2=C(C1)N=C1c3ccccc3C(=O)C1C2c1ccc(Cl)cc1 (stereo not given) | ? | -7.5% | ? | -8.2 | -2.2 | 9.2%
Cc1cc(C)nc(NCCC(=O)O)n1 | 15.3% | 0.6% | -19.9% | -1.8 | -2.5 | /
COc1ccc(-c2cc(C(=O)N3CCN(S(=O)(=O)c4ccccc4)CC3)[nH]n2)cc1 | ? | 4.6% | 55.3% | 19.9 | 5.9* | 10.3%
O=c1[nH]c2ccccc2n1CCCN1CCN(C(c2ccccc2)c2ccccc2)CC1 | 11.7µM* | 4.4% | 12µM* | -3.6 | -6.1 | -14.0%
COc1ccc(N2C(=O)C3CCCN3C2c2cccc(C)c2)cc1 (stereo not given) | / | 6.3% | ? | -16.7 | -5.4 | ?
COc1ccc(NC(=O)Nc2ccncc2)c(OC)c1 | ? | -1.2% | 60.5% | -14.9 | -3.5 | 3.1%
COc1cc(CN/C(C)=C(\C#N)C(N)=O)cc(OC)c1OC | 21.2% | 0.9% | 2.08µM* | -10.1 | -2.2 | 0.8%
OC(c1ccc(F)cc1)C(c1ccccc1)N1CCOCC1 (stereo not given) | 3.8% | / | 1.85µM* | -17.9 | 5.6 | 4.7%
CCCCNC(=S)N1CCn2cccc2C1c1ccccc1 (stereo not given) | 4.65µM* | -5.1% | ? | 3.2 | -0.4 | /
NC(=O)Cn1cnc(-c2ccccc2)c1 | 7.0% | -0.7% | ? | -3.2 | -2.9 | -6.1%
Cc1nc(-c2ccc(F)cc2)c(CC(=O)N(C)CC(=O)Nc2ccc(Br)cc2C)s1 | 5.22µM* | -3.6% | ? | / | / | /
COc1ccc(CN2CCN(Cc3ccccc3F)CC2)cc1OC | 6.4% | 11.4% | 0.0% | -4.0 | -1.0 | 21.7%
CN(C)C(=O)Oc1cccc(OCc2n(C)c3ccccc3[n+]2C)c1 | ? | 7.4% | 2.94µM* | -2.1 | -4.5 | -4.9%
CCCCn1c(NC(=O)c2ccc(Br)o2)c(C(=O)OCC)c2nc3ccccc3nc21 | ? | 3.6% | -100.8% | 6.6 | 3.6 | 23.0%
CCOc1ccccc1NC(=O)[C@@H](NC(=O)c1ccccc1F)C(C)C | -34.1% | 1.1% | -10.4% | 4.0 | 7.2 | -10.5%
SMILES | Pf growth 48h | SARS PLP yeast | Pf growth 96h | Shiga inhibitor | Cycloheximide cs | NS1 function inh
CC(=O)c1ccc(OCC(=O)Nc2ccc3c(c2)CCC3)cc1 | -6.4% | -1.3% | 57.2% | 18.3 | 19.7* | /
O=C(c1ccco1)N(CC1CCCO1)c1nc(-c2ccccc2)cs1 (stereo not given) | ? | -15.8% | / | -4.4 | 0.6 | -30.9%
CN(c1ccc([N+](=O)[O-])cc1C(=O)Nc1ccccc1)C1CCCCC1 | -19.4% | -1.3% | ? | 3.7 | -1.1 | -6.1%
COc1cc(C(=O)/C=C/c2cccnc2)ccc1O | 0.0% | -2.3% | 0.0% | 27.4 | 16.4* | -0.9%
COc1cccc(NC2=C(C#N)C(=O)NC(c3cccc(OC)c3O)S2)c1 (stereo not given) | 6.9% | 0.0% | ? | 60.7 | 19.3* | 1.0%
CCCCOC(=O)Nc1cccc(Cl)c1C | 116.2% | -0.3% | / | 87.1* | 21.5* | 3.8%
COc1ccc(C(=O)N[C@H](C(=O)OCC(=O)NC(=O)c2cccn2C)C(C)C)cc1 | -0.7% | -13.1% | 17.0% | 14.7 | 15.5* | -13.0%
CCOC(=O)C1=C(C)N=c2s/c(=C\c3cccn3C)c(=O)n2C1c1cccc(OC)c1OC (stereo not given) | 2.08µM* | -0.9% | ? | 16.7 | 1.1 | -42.5%
COc1cccc2c1OCC(C(=O)Nc1nccs1)=C2 | -6.4%[0.00184 µM] | -1.4% | -4.7% | 107.8* | 40.7* | -39.0%
Cc1noc(C)c1COc1ccccc1C(=O)N(C)Cc1ccc(C(C)(C)C)cc1 | 11.7µM* | -7.8% | 14.7µM* | / | / | /
CN(C)[C@@H]1C(=O)C(C(N)=O)=C(O)[C@@]2(O)C(=O)C3=C(O)c4c(O)ccc(Cl)c4[C@@](C)(O)C3C[C@@H]12 (stereo not given in full) | -24.4% | -0.1% | ? | -2.5 | 3.4 | 5.7%
N#Cc1cc(C(=O)c2cc(Br)ccc2O)cn(C2CC2)c1=O | ? | 5.6% | ? | -20.2 | -4.9 | ?
Cc1nnc(N/N=C/c2cc(C)n(-c3ccc(F)cc3)c2C)n1N | -20.8% | -9.1% | 49.8% | 3.7 | 24.0* | -18.9%
Cc1nc(CCl)cc(=O)[nH]1 | 5.22µM* | -1.5% | ? | 17.4 | 4.1 | /
O=c1c2cc(-c3ccccc3)sc2ncn1/N=C/c1ccco1 | 130.7% | -9.7% | 30.7% | 83.2 | 36.8* | -52.8%
C=CCn1c(=O)c(C(=O)Nc2ccccc2S(N)(=O)=O)c(O)c2ccccc21 | 72.8% | 0.9% | 60.1% | 72.5* | 30.6* | 2.5%
CCCCCC(=O)NNC(=O)c1c(O)c2ccccc2n(CC)c1=O | ? | -5.6% | 10.4µM* | 58.6* | 19.0* | 0.1%
COc1ccc(CN2CCN(CC(=O)Nc3ccccc3C(=O)NC3CC3)CC2)cc1F | 10.4µM* | 5.6% | ? | / | / | /
CCC(CC)c1nnc(NC(=O)CCNC(=O)c2ccccc2Cl)s1 | -25.0% | 2.3% | -10.4% | -2.7 | -0.7 | /
O=C(Nc1nnc(C2CCCCC2)s1)C1CC(=O)N(c2ccccc2)C1 (stereo not given) | -3.9% | 0.0% | -0.8% | 12.6 | -3.3 | 3.7%
O=C(CSc1ccc(Br)cc1)NCC(c1ccco1)N1CCCCC1 (stereo not given) | -12.3% | -0.2% | ? | / | / | /
O=C(CNC(=O)c1ccccn1)N=Nc1c(O)[nH]c2ccccc12 | ? | -4.4% | -7.4% | 47.1* | 22.2 | -3.2%
